The subject of the assay is Wnt5a (protein binding on small-molecule microarray). The experiment in a line: small molecules binding Wnt5a protein – biophysical, small-molecule microarray, 635/667 nm fluorescence, primary screen (AID 1142).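 Also: fluorescence read at 667 nm with signal to noise per printed feature.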 Particulars: 635 nm fluorescence, higher = more signal.
As for `O=C1O[C@H](c2ccccc2)[C@H](c2ccccc2)N2[C@H]1[C@@H](C(=O)NC[C@H](O)c1ccccc1)[C@]1(C(=O)Nc3ccc(C#CC4(O)CCCCCC4)cc31)[C@H]2c1ccccc1OCCO`, the composite z-score stood at 1.21.
Under `O=C1OCCC=C[C@H]2OC34C=CCN(c5ccc6ccccc6c5)C(=O)[C@H]3N(CCCCCCO)C(=O)[C@@H]4C12` (stereo not given in full) stands -0.315; under `COC(=O)C(CC#Cc1ccc2c(c1)[C@]1(C(=O)N2)[C@H](C(=O)N2CCCCCCC2)[C@H]2C(=O)O[C@H](c3ccccc3)[C@H](c3ccccc3)N2[C@@H]1c1ccccc1OCCO)C(=O)OC`, 2.44; under `[N-]=[N+]=Nc1ccccc1[C@@H]1OC(c2ccc(OCCCO)cc2)=N[C@]1(CCS(=O)(=O)c1ccccc1)C(=O)N1CCCCC1`, 0.626.
Under `CCOC(=O)C[C@H]1[C@H](OC(=O)c2cc3ccccc3oc2=O)[C@@H](NC(=O)c2ccc3ccccc3c2)c2cc(OCCCO)ccc2N1C(=O)c1ccccc1` stands 0.406.
On to `COCCOC(=O)N1C(=O)[C@@]2(c3cc(C#CCCO)ccc31)[C@H](c1ccc(O)cc1)N1[C@H](c3ccccc3)[C@H](c3ccccc3)OC(=O)[C@H]1[C@@H]2C(=O)N1CCCCCCC1`, for which the composite z-score was 0.799.
Under `O=[N+]([O-])c1ccc(C[n+]2ccc(CCCO)cc2)o1` stands 0.98; under `COCCn1c(C(=O)N2CCCC2)cc2c1C[C@H]1CN(C(=O)c3ccccc3)[C@@](Cc3ccc(OC)cc3)(C(=O)OC)[C@@H]21`, 0.644; under `O=C1c2ccccc2[C@](Cc2ccccc2I)(C(=O)O)[C@H](c2ccc(CO)cc2)N1Cc1ccccc1C(F)(F)F`, -0.186.
Under `COc1ccc(C#Cc2ccc3c(c2)[C@]2(C(=O)N3)[C@H](C(=O)N3CCN(c4ncccn4)CC3)[C@H]3C(=O)O[C@H](c4ccccc4)[C@H](c4ccccc4)N3[C@@H]2c2ccc(O)cc2)cc1` stands 0.205; under `Oc1ccc2cc[n+](Cc3cccc(OC(F)(F)F)c3)cc2c1`, 0.112; under `O=C1[C@H]2C=C(Br)[C@H](C[C@@H]2OCCOCCO)[C@@]12CO2`, 0.268.
Molecule `CC(c1ccccc1)C(O)C1C=CC2C(=O)N(Cc3ccccc3)C(=O)C2N1n1cnnc1` (stereo not given) yielded a composite z-score of 0.0618.
In the case of `COCCCNC(=O)[C@@]1(C)c2ccccc2C(=O)N(Cc2ccccc2)[C@H]1c1ccc(CO)cc1`, the composite z-score was -0.811.
Consider `NC(=O)NCC#Cc1ccc2c(c1)[C@]1(C(=O)N2)[C@H](c2ccc(O)cc2)N2[C@H](c3ccccc3)[C@H](c3ccccc3)OC(=O)[C@H]2[C@@H]1C(=O)N1CCN(c2ncccn2)CC1`, for which the composite z-score is 0.0724.
Under `C=C[C@H](C)[C@H](OC(=O)Nc1ccc(OC)cc1)c1ccc(O)c2ccccc12` stands 0.107; under `COCC1C2CC[C@H]3C(OCc4ccc(F)cc4C(F)(F)F)OC[C@]4(C)[C@H]3C2=C(CN4C(=O)OC(C)(C)C)[C@H](C)C1COC` (stereo not given in full), 0.33; under `C=CCN1C(=O)[C@]2(Cc3ccccc31)N=C(c1ccc(OCCCO)cc1)O[C@@H]2c1ccccc1`, 1.2.
Under `[N-]=[N+]=NCc1ccccc1[C@@H]1OC(c2ccc(OCCCO)cc2)=N[C@]1(Cc1ccccc1)C(=O)O` stands -0.198; under `O=C(NCCN1CCOCC1)[C@@H]1c2ccccc2C(=O)N(Cc2cc(F)cc(C(F)(F)F)c2)[C@H]1c1ccc(CO)cc1`, -0.33; under `O=c1cccc(-c2ccccc2)o1`, -0.299.
`O=C1O[C@@H](c2ccccc2)[C@@H](c2ccccc2)N2[C@@H](c3ccc(O)cc3)[C@]3(C(=O)Nc4ccccc43)[C@@H](C(=O)N3CCCCCCC3)[C@H]12` gave a composite z-score of 1.36.
In turn, `Cc1ccccc1/C=C/C=O` displayed a composite z-score of -0.373.
Under `COc1ccc([Si](C)(C)[C@H]2[C@H](CC(=O)N3Cc4ccccc4C[C@H]3CO)O[C@@]3(C(=O)N(Cc4cccc(I)c4)c4ccccc43)[C@@H]2C)cc1` stands 0.378; under `C=C(/C(=C/C[C@@H](OC(C)=O)c1ccc(CO)o1)c1cnc2ccccc2c1)C(C)C`, 1.3; under `[N-]=[N+]=NCc1ccccc1[C@@H]1OC(c2ccc(OCCCO)cc2)=N[C@]1(Cc1ccccc1N=[N+]=[N-])C(N)=O`, 0.138.
Under `C=CCOC(=O)[C@H]1[C@@H]2C(=O)O[C@@H](c3ccccc3)[C@@H](c3ccccc3)N2[C@@H](c2ccc(OCCOC(=O)[C@H]3C[C@H]4C(=O)N[C@@H](CCCC[N+](C)(C)C)C(=O)N4[C@H]3c3ccc(O)cc3)cc2)[C@]12C(=O)Nc1ccccc12` stands 0.0385.
To `CC1CC/C=C\[C@H]2OC34C=CCN(Cn5nnc6ccccc65)C(=O)[C@H]3N(CCCO)C(=O)[C@@H]4C2C(=O)O1` (stereo not given in full) belongs -0.595.
Molecule `Cc1cc(C)c(C(O)C2C=CC3C(=O)NC(=O)C3N2Nc2ccccn2)c(C)c1` (stereo not given) gave a composite z-score of -0.265.
The molecule `C=C[C@@H](C)[C@@H](OC(=O)Nc1ccc(OC)cc1)c1ccc(O)c2ccccc12` had a composite z-score of -0.124.
In turn, `[N-]=[N+]=NCc1ccccc1[C@H]1OC(c2ccc(OCCCO)cc2)=N[C@@]1(Cc1ccccc1)C(=O)NCC(O)CO` (stereo not given in full) returned a composite z-score of 0.11.
To `C=CC[C@]1(C(=O)O)N=C(c2ccc(OCCCO)cc2)O[C@H]1c1ccccc1CN=[N+]=[N-]` belongs 0.0194.
As for `NC(=O)[C@@]1(CCS(=O)(=O)c2ccccc2)N=C(c2ccc(OCCCO)cc2)O[C@H]1c1ccccc1`, the composite z-score was 0.211.
`C=C(CCCC)/C(=C/C[C@H](OC(C)=O)c1ccc(CO)o1)c1cc(C(=O)OC)ccc1OC`: the composite z-score is 0.244.
In the case of `O=C1O[C@@H](c2ccccc2)[C@@H](c2ccccc2)N2[C@@H](c3ccc(O)cc3)[C@]3(C(=O)Nc4ccccc43)[C@@H](C(=O)NC[C@H](O)c3ccccc3)[C@H]12`, the composite z-score came to 0.062.
